TRPV1 agonist = HTS Assay for Compounds that Act as Agonists of the Vanilloid Receptor 1; Transient receptor potential cation channel subfamily V member 1 (Homo sapiens), Q8NER1; activation, % at 8.33 µM; actives 0.19% (n = 320,000); TRPV1-expressing cells, Fluo-8 calcium influx, agonist mode; AID 540275, 2011; in the data active means activation above about 80%; inconclusive means between about 30% and that limit
Target sequence (Q8NER1 whole entry, looked up): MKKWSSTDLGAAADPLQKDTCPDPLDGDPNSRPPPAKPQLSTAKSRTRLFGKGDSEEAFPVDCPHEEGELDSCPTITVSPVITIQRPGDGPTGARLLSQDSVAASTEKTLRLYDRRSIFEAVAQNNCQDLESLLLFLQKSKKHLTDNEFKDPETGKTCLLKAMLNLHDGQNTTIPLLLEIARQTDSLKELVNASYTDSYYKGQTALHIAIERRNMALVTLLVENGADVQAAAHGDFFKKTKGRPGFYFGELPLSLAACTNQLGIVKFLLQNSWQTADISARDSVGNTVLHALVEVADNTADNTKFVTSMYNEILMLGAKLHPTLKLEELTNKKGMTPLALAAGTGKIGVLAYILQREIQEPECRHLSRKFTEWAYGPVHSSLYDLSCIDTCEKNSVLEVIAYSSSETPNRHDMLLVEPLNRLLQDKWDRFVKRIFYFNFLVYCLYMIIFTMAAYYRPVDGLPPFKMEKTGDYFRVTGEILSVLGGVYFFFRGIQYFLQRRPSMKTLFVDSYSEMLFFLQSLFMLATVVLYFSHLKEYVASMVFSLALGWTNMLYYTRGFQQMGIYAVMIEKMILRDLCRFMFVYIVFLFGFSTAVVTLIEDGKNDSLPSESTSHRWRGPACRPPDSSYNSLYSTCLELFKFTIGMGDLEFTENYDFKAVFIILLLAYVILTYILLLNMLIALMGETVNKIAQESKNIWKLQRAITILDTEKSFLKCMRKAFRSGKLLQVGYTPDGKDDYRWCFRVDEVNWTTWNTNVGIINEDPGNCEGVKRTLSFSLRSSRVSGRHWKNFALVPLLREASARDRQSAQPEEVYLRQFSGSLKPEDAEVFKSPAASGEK
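Fluo-8 calcium influx in TRPV1-expressing cells, kinetic read (ex 480/em 520 nm). Compound added and read 3 min for agonist activity, followed by capsaicin at EC20 final and 2 min further read for enhancement.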
TRPV1 PAM = HTS Assay for Compounds that Act as Potentiators of the Vanilloid Receptor 1; Transient receptor potential cation channel subfamily V member 1 (Homo sapiens), Q8NER1; potentiation, % at 8.33 µM; actives 0.02% (n = 320,000); TRPV1-expressing cells, Fluo-8 calcium influx, capsaicin EC20 potentiation; AID 540277, 2011; in the data active means potentiation above about 80%; inconclusive means between about 30% and that limit
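Fluo-8 calcium influx in TRPV1-expressing cells, kinetic read (ex 480/em 520 nm). Compound added and read 3 min for agonist activity, followed by capsaicin at EC20 final and 2 min further read for enhancement.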
KCNH2 3.1 inh = qHTS for Inhibitors of KCHN2 3.1: Mutant qHTS | actives 0.95% (n = 340,000) | activity change, % (tested at about 1.8 µM) | Potassium voltage-gated channel subfamily H member 2, brain isoform KCNH2 3.1 (human) | U2OS KCNH2 3.1, thallium flux FluxOr; active compounds read low;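 active means maximum activity change below -70%; inconclusive means maximum activity change from -70% to -50%; inactive means maximum activity change above -50%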;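 further: thallium influx rate constant from kinetic fluorescence after stimulation buffer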
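Virally transduced U2OS (3.1 isoform, 4 h infection in dark at RT) → overnight 37 C → FluxOr + Red40 in HBSS/HEPES, 45 min → stimulation buffer, 2 min kinetic read → rate constant vs DMSO controls.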
KCNH2 WT inh = qHTS for Inhibitors of KCHN2 3.1: Wildtype qHTS | Voltage-gated inwardly rectifying potassium channel KCNH2 (Homo sapiens), Q12809 | activity change, % at 1.84 µM | AID 720551, 2013 | actives 0.37% (n = 340,000) | U2OS, BacMam KCNH2, thallium flux FluxOr; active compounds read low;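 active means maximum activity change below -70%; inconclusive means maximum activity change between -70% and -50%; inactive means maximum activity change above -50%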
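U2OS cells were transduced with wild-type KCNH2 virus (2.03 x 10^8 / mL) for 4 h at room temperature, then cultured overnight at 37 C. Thallium flux was read with FluxOr dye. Rate constants were normalized to DMSO controls.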
Of the large screens only hits and unclear results are named; the others gave an inactive call. In the library only some 1.2% were active in any assay of this set; here they are far more common.

Cn1c(N2CCCC2)nc2c1c(=O)n(Cc1ccc(Cl)cc1)c(=O)n2C	TRPV1 agonist inconclusive
CCn1c(=O)c(C(=O)CN(C)Cc2cccc(OC)c2OC)c(N)n(Cc2ccccc2)c1=O	none
CCc1cc[n+](C(C(=S)Nc2cccc(C)c2)=C([O-])c2ccc(C)c([N+](=O)[O-])c2)cc1	none (no result: TRPV1 agonist, TRPV1 PAM)
COc1ccc(C(=O)c2c3ccc(C(F)(F)F)cc3[n+]([O-])n2CCCN)cc1	KCNH2 3.1 inh inconclusive
CC/C(C)=N/Nc1cccc([N+](=O)[O-])c1	KCNH2 3.1 inh -93
CC(C)N(C)CCOC(=O)C1COc2ccccc2O1 (stereo unspecified)	KCNH2 3.1 inh -204
Cc1ccc(S(=O)(=O)N2CCN(C(=O)COC(=O)CSc3ccc(C)c(C)c3)CC2)c(C)c1	none
COc1ccc(OC(C)C(=O)Nc2ccccc2F)cc1 (stereo unspecified)	none
O=C(c1ccc(Cl)cc1)N1CCC(O)(CSc2ccccc2)CC1	none
CC(C)C[C@@H](CSc1ccc(Br)cc1)N1CCN(CCc2ccccc2)CCC1=O	none (no result: KCNH2 3.1 inh, KCNH2 WT inh)
O=c1c(Cc2ccc(Cl)cc2)c(O)ccn1Cc1cccs1	none
O=C(C1CCN(CC2CC=CCC2)CC1)N(CCc1ccccc1)Cc1ccccc1 (stereo unspecified)	none (no result: KCNH2 3.1 inh)
O=S(=O)(Nc1cc(Br)cc2cccnc12)c1cccc2ccccc12	none (no result: KCNH2 3.1 inh, KCNH2 WT inh)
O=C(Cc1ccccc1)Nc1ccccc1C(=O)Nc1ccccc1	TRPV1 agonist inconclusive, KCNH2 3.1 inh -123.3
CN1CCC(N(C)CC(=O)Nc2cccc(Oc3ccccc3)c2)CC1	KCNH2 3.1 inh -95
COc1ccccc1C(=O)NC(=S)Nc1ccc(NC(=O)c2ccco2)cc1	KCNH2 3.1 inh -73
COc1ccc(CCNC(=O)C2CC3Cn4c(nc5cc(Cl)c(Cl)cc54)C3N2C)cc1 (stereo unspecified)	KCNH2 WT inh -252
O=C(CN(Cc1ccccc1)S(=O)(=O)c1ccccc1)NC1CC1	KCNH2 WT inh -159
C=CCOc1ccccc1C1C2=C(CC(C)(C)CC2=O)Nc2c1c(=O)n(C)c(=O)n2C (stereo unspecified)	KCNH2 3.1 inh -178
COc1ccc(C(=O)N2CCc3[nH]nc(-c4ccccc4)c3C2)cc1	none
C/C(=N\NC(=O)CSc1nc2ccccc2o1)c1cccc(O)c1	KCNH2 3.1 inh -116
CCOC(=O)C1=C(O)/C(=C/c2cn(CC(=O)N3CCCC3)c3ccccc23)SC1=Nc1ccccc1	KCNH2 WT inh -102
COc1ccc(CC(=O)Nc2oc(-c3ccccc3)c(-c3ccccc3)c2C#N)cc1OC	TRPV1 agonist 84
CCNC(=O)CSc1nnc(CN2CCCCCC2=O)n1-c1ccccn1	none
CCCCCC(O)(CCN1CCCCC1)c1ccc(OCC)cc1 (stereo unspecified)	KCNH2 3.1 inh -114, KCNH2 WT inh -99
COc1cccc(CNC(=O)c2ccc3c(c2)N(Cc2ccc(F)cc2Cl)C(=O)c2ccccc2S3)c1	TRPV1 agonist inconclusive (no result: KCNH2 3.1 inh, KCNH2 WT inh)
CCN1/C(=C/C=C/c2sc3ccccc3[n+]2CC)Sc2ccccc21	none
Cc1ccc(NC(=S)NCc2ccc3c(c2)cc(C)n3C)c(C)c1	KCNH2 3.1 inh -103 (no result: KCNH2 WT inh)
CCOC(=O)N1CCN(C(=S)NC(=O)c2ccc(F)cc2)CC1	KCNH2 3.1 inh -73
Cc1ccc(S(=O)(=O)N2CCN(C(=O)COC(=O)/C=C/c3cccc([N+](=O)[O-])c3)CC2)c(C)c1	none (no result: TRPV1 agonist, TRPV1 PAM)
COc1ccc(CN2CCN(Cc3cccc(Oc4ccccc4)c3)CC2)c(OC)c1OC	KCNH2 3.1 inh -73.4, KCNH2 WT inh inconclusive
Cc1ccnc(NC(=O)CNC(=O)c2ccccc2Br)c1	KCNH2 WT inh -71
O=C(C1CCCN1S(=O)(=O)c1cccc2nsnc12)N1CCN(c2ccc(F)cc2)CC1 (stereo unspecified)	KCNH2 3.1 inh -73.6
Cc1c(C)n(C)c2ccc(C(=O)NCCCN3CCCC3)cc12	KCNH2 3.1 inh -97
COc1ccccc1S(=O)(=O)NCc1ccc(C(=O)NC(C)c2ccccn2)cc1 (stereo unspecified)	none
Cc1ccc(N2CCN(C(=O)c3cc(-c4ccc(F)cc4)[nH]c3C)CC2C)cc1 (stereo unspecified)	none
COc1ccc(-c2nnc(SCc3ccc(C(=O)O)cc3)o2)cc1OC	none
COc1cccc(CC2(CO)CCCN(Cc3ccc(OC)c(C)c3OC)C2)c1 (stereo unspecified)	KCNH2 3.1 inh -112.7, KCNH2 WT inh -79.2
CC(O)CNCCNCc1c(OCc2ccccc2)ccc2ccccc12 (stereo unspecified)	none
CCCN1CCC(=O)N([C@H](CSc2ccccc2)c2ccccc2)CC1	KCNH2 3.1 inh -94.4
CCN(CC)CCN(C(=O)c1ccc2c(c1)CCCC2)c1nc2ccc(F)cc2s1	none
O=C(NC(NC(=S)N1CCOCC1)C(Cl)(Cl)Cl)c1cccc2ccccc12 (stereo unspecified)	TRPV1 agonist inconclusive
COc1cc(C(=O)NCC(c2cccs2)N2CCOCC2)ccc1OCc1ccc(Cl)cc1 (stereo unspecified)	none (no result: TRPV1 agonist, TRPV1 PAM)
O=C(Cn1cnc2ccccc21)Nc1ccc(SC(F)F)cc1	none
COc1ccc(C(C#N)=Cc2cccc(OC)c2OC)cc1	none (no result: TRPV1 agonist, TRPV1 PAM)
O=C(COC(=O)c1ccccc1F)NNC(=O)c1ccccc1	none
O=C([C@H](Cc1ccc(O)cc1)n1cc(CCO)nn1)N1CCNCC1	TRPV1 PAM inconclusive
CC1CN(c2nc3c(c(=O)n(Cc4ccc(Cl)cc4)c(=O)n3C)n2C)CC(C)O1 (stereo unspecified)	TRPV1 agonist 106.3
O=C1CCN(CCc2ccccc2)CCN1[C@H](CSc1ccccc1)c1ccccc1	KCNH2 3.1 inh -101.2, KCNH2 WT inh -134.2
CC1CN(CCCOc2ccc([N+](=O)[O-])cc2)CC(C)O1 (stereo unspecified)	KCNH2 3.1 inh inconclusive
Cc1c(NS(=O)(=O)c2cccs2)cccc1-c1nc2cccnc2s1	KCNH2 3.1 inh -87
N#Cc1ccc(OCC(=O)N2CCN(c3ccc(C(F)(F)F)cn3)CC2)cc1	KCNH2 3.1 inh -92.4
CCOC(=O)C1(Cc2ccccc2C(F)(F)F)CCN(C(C)CCn2cccn2)CC1 (stereo unspecified)	KCNH2 3.1 inh -85
CCC1CN(C(=O)N2CCC(C(=O)Nc3ccccc3F)CC2)c2ccccc2O1 (stereo unspecified)	none
Cc1c2cnn(CC(=O)NCCN3CCOCC3)c(=O)c2c(C)n1Cc1ccccc1F	none (no result: TRPV1 agonist, TRPV1 PAM)
CC(C)Oc1ccc(C(CCNCc2ccc(O)cc2)c2ccccc2)cc1 (stereo unspecified)	none
COc1ccc(C(=O)C(C)[n+]2ccc(C)c3ccccc32)cc1[N+](=O)[O-] (stereo unspecified)	KCNH2 WT inh -140.1
